TRHR ag: qHTS for Small Molecule Agonists and Allosteric Enhancers of Human TRH Receptor: Primary Screen for Agonists; Thyrotropin-releasing hormone receptor (Homo sapiens), P34981; TRHR cells, calcium flux fluo-8, FDSS agonist mode; activation, % at 2 µM; hit rate 0.18% among 360,000; AID 493084, 2011
Target sequence (P34981 whole entry, looked up): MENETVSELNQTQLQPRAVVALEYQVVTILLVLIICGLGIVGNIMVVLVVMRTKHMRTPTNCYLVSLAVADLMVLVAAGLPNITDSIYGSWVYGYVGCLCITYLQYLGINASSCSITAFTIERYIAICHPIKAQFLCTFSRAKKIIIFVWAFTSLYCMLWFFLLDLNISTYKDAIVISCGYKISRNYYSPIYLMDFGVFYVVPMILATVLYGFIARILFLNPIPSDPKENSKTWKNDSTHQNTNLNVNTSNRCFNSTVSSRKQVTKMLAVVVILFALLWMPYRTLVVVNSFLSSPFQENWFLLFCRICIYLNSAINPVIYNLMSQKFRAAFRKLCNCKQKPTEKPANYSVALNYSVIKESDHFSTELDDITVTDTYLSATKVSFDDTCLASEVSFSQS
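Agonist-mode FDSS calcium read (Ex 480/Em 530, 1 s cycles) in 1536-well TRHR cells with fluo-8 dye, after 10-cycle baseline and 23 nL compound addition; TRH at EC20 (10 nM final) added afterwards for the enhancer phase.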
D1 agonist: Allosteric Agonists of the Human D1 Dopamine Receptor: qHTS; hit rate 1% among 360,000; activation, % at 2 µM; HEK293 T-REx D1 cells, calcium flux, agonist mode
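Inducible HEK293 T-REx D1 cells, force-coupled to calcium signalling, were plated at 4000 cells/well with tetracycline and held overnight at 30 C. After no-wash calcium dye loading, compound-evoked calcium rise over 180 s flagged agonists.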
D1 antagonist: Antagonist of Human D 1 Dopamine Receptor: qHTS; D(1A) dopamine receptor (Homo sapiens), P21728; HEK293 TREx D1 cells, calcium flux, dopamine EC80; stronger effect = lower value; activity change, negative = inhibition, % at 10 µM; hit rate 3.2% among 360,000; in the data active means activity change below about -30%
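Antagonism measured as reduced calcium response to an EC80 dopamine addition following 180 s compound pre-read; cells were inducible HEK293 Trex D1 plated overnight at 30 C, read kinetically at 1 cycle/sec.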
D1 PAM: Potentiators of Human D1 Dopamine Receptor: qHTS. D(1A) dopamine receptor (Homo sapiens), P21728. HEK293 TREx D1 cells, calcium flux, dopamine EC20 potentiation. potentiation, % at 10 µM. hit rate 0.036% among 360,000. AID 504651, 2011; in the data active means potentiation above about 30%
TRHR PAM: qHTS for Small Molecule Agonists and Allosteric Enhancers of Human TRH Receptor: Primary Screen for Enhancers. Thyrotropin-releasing hormone receptor (Homo sapiens), P34981. TRHR cells, fluo-8 calcium fluorescence, EC20 TRH enhancement. enhancement, % at 2 µM. hit rate 0.66% among 360,000. AID 493056, 2011; in the data active means enhancement above about 30%
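Enhancer read-out: after compound pinning and an initial kinetic agonist-mode read, an EC20 of TRH (10 nM final) was injected and fluo-8 calcium signal (Ex 480/Em 530) followed at 1 s/cycle for 100 cycles in TRHR-expressing cells.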
Large screens that a line does not name were inactive. Rows were chosen to be rich in hits. Some 4.6% of all compounds tested hit in one or more screens of this group. Unless noted, no stated cut-off is given here; in the data, active means activation above about 30%; inactive means the rest.

Cc1ccc(OCCN2CCN(c3nc(NCc4ccco4)c4ccccc4n3)CC2)cc1	D1 antagonist -32.8
COc1ccc(N2CCN(c3c4c(nc5nncn35)CCC4)CC2)cc1	none
CCCCC(=O)Nc1ccc(C(=O)OCc2cc(=O)n3nc(C4CC4)sc3n2)cc1	none
CCOC(=O)C1=C(CN2CCN(c3ccccc3F)CC2)NC(=O)NC1c1ccc(OC)cc1 (stereo not given)	none
COc1ccc(Cl)cc1NC(=O)CCCn1c(C)c2cnn(-c3ccccc3)c(=O)c2c1C	D1 antagonist -78.6
CC(=O)N1c2ccc(S(=O)(=O)NCC3CCC(C(=O)NCCC(C)C)CC3)cc2CC1C (stereo not given)	none
O=C(NC(=S)N1CCCCCC1)c1ccccc1	none
Cc1ccc(NC(=S)N/N=C2/CCCCc3ccccc32)cc1	none
COc1ccccc1NC(=O)c1sc2nc(C)c(C(=O)Nc3ccc(C)cc3C)c(-c3ccco3)c2c1N	none
CCOC(=O)Cn1cnc2c(cnn2-c2ccccc2)c1=O	none
COc1ccc(C(=O)NNC(=S)NC(=O)/C=C/c2cccs2)cc1	D1 antagonist -35
O=c1cc(C(F)(F)F)[nH]c2c(C(F)(F)F)cccc12	D1 agonist 31.6
CSc1nc2cc(S(=O)(=O)N3CCOCC3)ccc2s1	none
COc1ccc(NC(=O)N2CCCc3ccccc32)cc1OC	D1 antagonist -54.9
CCOC(=O)CSc1nc(C)c(C(=O)OCC)s1	D1 antagonist -35
COc1cccc(C(=O)Nc2ccc3nc(SCCOc4ccccc4)sc3c2)c1	none
Cc1oc2ncnc(N3CCOCC3)c2c1C(=O)N1CCN(c2cccc(C(F)(F)F)c2)CC1	none
O=C(Nc1cccc(-n2cnnn2)c1)c1ccc(C(F)(F)F)cc1	D1 antagonist -32
O=C1CSc2ccc(S(=O)(=O)NCc3ccc(F)cc3)cc2N1	none
O=C(C1CCN(S(=O)(=O)Cc2ccccc2)CC1)N1CCN(c2ccccc2)CC1	D1 antagonist -61
O=C(/C=C/Nc1ccc(F)c(Cl)c1)c1ccco1	D1 antagonist -36.6
O=C(NCc1ccccc1)C1CCCN1S(=O)(=O)c1ccc(F)cc1 (stereo not given)	none
CCCCCCc1cc2cc(C(=O)OCC)c(=O)oc2cc1O	none
CCOC(=O)C(Cc1c[nH]c2ccccc12)NC(=O)COc1ccc(CC)cc1 (stereo not given)	none
O=C(CSc1nc2cc3ccccc3cc2[nH]1)Nc1cccc(C(F)(F)F)c1	none
Nc1nc(CSc2nnnn2-c2ccccc2)nc(N2CCCc3ccccc32)n1	none
CN(C)CCNC(=O)C1CCN(Cc2cc3ccccc3n2Cc2ccccc2)CC1	D1 agonist 39
CCOC(=O)c1ccc(NC(=O)c2c(C)oc3nc(C)nc(N4CCCC4)c23)cc1	none
CC(=O)Nc1ccc(S(=O)(=O)N2CCc3ccccc3C2)cc1	D1 antagonist -33.8
Cc1nn(-c2ccccc2)c(C)c1/C=N/NC(=O)c1cc(-c2cccs2)[nH]n1	D1 antagonist -87
COc1cc(CCC(=O)N2CCN(c3ccc([N+](=O)[O-])cc3)CC2)cc(OC)c1OC	none
O=P(O)(CCc1ccccn1)CN1CCCCC1	D1 antagonist -32
COc1ccc(OC)c(C2=NS(=O)(=O)N(C)C(C(=O)NCc3cccs3)=C2)c1	D1 agonist 41
O=c1c2sccc2n(Cc2cc(=O)n3ccccc3n2)c(=O)n1-c1cccc(C(F)(F)F)c1	none
c1ccc(-n2cnc3cc(NCc4ccncc4)ccc32)cc1	D1 antagonist -39
COc1ccccc1OCc1ccc(C(=O)NN)o1	none

Screening results (PubChem)
